PG9 binder: small molecules binding HIV-1 gp120 antibody PG9. AID 624416. TR-FRET gp120-PG9 antibody binding. inhibition, % at 6.7 µM. 360,000 compounds, 0.43% hits; in the data active = inhibition above about 8.5%
DNMT1 block: DNMT1 (human) enzyme inhibition; P26358; DNMT1 molecular beacon, Hinp1I cleavage, fluorescence; inhibition (reported as % activation of signal), % at 10 µM; 360,000 compounds, 0.83% hits; in the data active = inhibition above about 50%
LEDGF integ inh: blocks HIV-1 LEDGF/p75-dependent DNA integration | TR-FRET IN-LEDGF/p75 DNA integration, Eu/Cy5 | inhibition, % at 3.7 µM | 370,000 compounds, 0.64% hits | AID 743269;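 active = inhibition above the screen-wide mean plus 3 SD, cut at about 13% in these data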;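 note: signal is the Cy5 over europium emission ratio at 671 and 618 nm; 0% = plate median of compound wells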
UHRF1 binding: human UHRF1 methylated DNA binding inhibitors | 370,000 compounds, 0.75% hits | UHRF1 binding to methylated oligo, TR-FRET | AID 687016 | Q96T88 | inhibition, % at 4.4 µM; in the data active = inhibition above about 21%;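 note: UHRF1 SRA domain binding a hemimethylated CpG hairpin DNA probe; 0% = median of test compound wells and 100% = reference inhibitor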
Target sequence (Q96T88 whole entry, looked up, the tested form may be a part): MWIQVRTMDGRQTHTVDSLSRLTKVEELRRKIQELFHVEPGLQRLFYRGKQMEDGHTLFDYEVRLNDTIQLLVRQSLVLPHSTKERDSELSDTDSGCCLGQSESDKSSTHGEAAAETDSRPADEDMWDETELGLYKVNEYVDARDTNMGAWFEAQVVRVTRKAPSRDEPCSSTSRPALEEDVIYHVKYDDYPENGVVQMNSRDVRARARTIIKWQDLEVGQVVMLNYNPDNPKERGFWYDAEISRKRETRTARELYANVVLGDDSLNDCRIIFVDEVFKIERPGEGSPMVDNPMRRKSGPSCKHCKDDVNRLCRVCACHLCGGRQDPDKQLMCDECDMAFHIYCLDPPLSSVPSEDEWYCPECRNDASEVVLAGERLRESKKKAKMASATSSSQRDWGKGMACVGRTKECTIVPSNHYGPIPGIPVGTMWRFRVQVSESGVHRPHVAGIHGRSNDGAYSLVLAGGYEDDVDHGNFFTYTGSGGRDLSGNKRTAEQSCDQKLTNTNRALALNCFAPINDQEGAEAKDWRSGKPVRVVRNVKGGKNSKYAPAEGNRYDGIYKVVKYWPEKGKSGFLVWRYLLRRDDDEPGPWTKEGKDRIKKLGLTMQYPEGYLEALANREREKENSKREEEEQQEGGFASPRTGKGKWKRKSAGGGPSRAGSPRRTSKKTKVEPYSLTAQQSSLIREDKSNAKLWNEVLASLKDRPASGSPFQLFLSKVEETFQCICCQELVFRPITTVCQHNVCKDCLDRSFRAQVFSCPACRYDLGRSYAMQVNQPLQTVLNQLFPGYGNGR
rCAG RNA binder: molecules binding r(CAG) RNA repeats; inhibition, % at 3 µM; r(CAG) RNA repeat, TO-PRO-1 dye displacement fluorescence; 370,000 compounds, 1.3% hits;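 active = inhibition above the plate cutoff, the mean of all test compounds on that plate plus 3 SD, cut at about 35% in these data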;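 note: 0% = DMSO alone and 100% = 100 µM mitoxantrone as full dye displacement; higher means more dye released from RNA so lower well fluorescence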
MBD2 inh: inhibitors of human MBD2 binding to methylated oligonucleotide; Q9UBB5; TR-FRET; inhibition, % at 4.4 µM; 370,000 compounds, 0.31% hits; AID 686964; in the data active = inhibition above about 13%
PG9 binder conf: PG9 antibody binding, confirmed | shares compounds with PG9 binder | 1,500 compounds, 90% hits | TR-FRET PG9 antibody binding, biochemical | inhibition, % at 6.7 µM; in the data active = inhibition above about 9%
PGV04 Ab binding: PGV04 control antibody binding, counter-screen; shares compounds with PG9 binder; TR-FRET PGV04 antibody-gp120 binding, biochemical; inhibition, % at 6.7 µM; 1,500 compounds, 95% hits; AID 651604; in the data active = inhibition above about 9.5%
PG9 bind DR: PG9 antibody binding, dose response; 95 tested, under 10 active; AID 651848; TR-FRET PG9 antibody-gp120 binding inhibition; IC50, µM; shares compounds with PG9 binder; in the data active = IC50 below about 10 µM
PGV04 DR counter: PGV04 binding, dose response counter-screen | shares compounds with PG9 binder | TR-FRET binding to control antibody PGV04 | AID 651937 | IC50, µM | 95 compounds, 20% hits
PG126 binding DR: counter-screen for PG9 binders: binding to control antibody PG126. shares compounds with PG9 binder. TR-FRET binding to antibody PG126, counterscreen. IC50, µM. 95 compounds, 20% hits. AID 651939
* hit, by the source's call; i = inactive; . = not tested or not shown. In the library only some 3.5% were active in any assay of this set; here they are far more common. Cut-off read from the data, not from the text of the source, unless noted: active = IC50 below about 9 µM; inactive = the rest.

SMILES	PG9 binder	DNMT1 block	LEDGF integ inh	UHRF1 binding	rCAG RNA binder	MBD2 inh	PG9 binder conf	PGV04 Ab binding	others
CCN(c1ccc(C(=O)CN2C(=O)NC3(CCOc4ccccc43)C2=O)cc1)S(C)(=O)=O (stereo unspecified)	9.8*	-7	1	3	5	1	34*	32*	PG9 bind DR=>67;PGV04 DR counter=>67;PG126 binding DR=>67
CC1=Nc2ccccc2/C1=C\c1nc(-c2ccc(C(F)(F)F)cc2)oc1O	0	12	1	0	13	-7	.	.
CC(C)CCOc1ncnc2c1sc1nc3c(cc12)CSC(C)(C)C3	26*	3	-1	0	1	3	5	29*
O=c1[nH]c2ccccc2cc1CN(c1ccccc1)S(=O)(=O)c1ccccc1	18*	0	-1	5	4	-1	25*	27*
N#CN1CCC(NS(=O)(=O)c2ccc(F)cc2)C1 (stereo unspecified)	.	.	-4	-2	.	-1	.	.
N#Cc1ccccc1NC(=O)COC(=O)c1ccc2c(c1)OCCO2	4	1	1	1	6	7	.	.
COc1ccc(Cl)cc1Nc1nnc(-c2ccncc2)s1	3	39	1	3	1	-3	.	.
O=C(COC(=O)c1ccc2c(c1)OCO2)NCc1ccc(Cl)cc1	12*	-2	-3	0	-2	-2	6	19*
COc1ccc(OCC(=O)Nc2cc(S(=O)(=O)N3CCCC3)ccc2OCC(F)(F)F)cc1	9.3*	0	-6	5	-4	3	21*	28*
CCc1nc(N)c(C#N)c(-c2cccc3ccccc23)c1C	15*	13	-1	-1	-1	1	21*	29*
Cc1cc(-c2ccc(S(=O)(=O)N(C)Cc3ccccc3)cc2)on1	-1	3	-9	1	-2	0	.	.
Cc1ccc(CNC(=O)COC(=O)c2cccc(S(=O)(=O)N3CCCCC3)c2)cc1	-2	-24	-3	-2	0	-1	.	.
Cc1nc(NCc2ccc(S(N)(=O)=O)cc2)c2c(C)c(C)sc2n1	41*	0	-5	4	3	-2	22*	31*
O=c1nc2c(-c3cccc(Br)c3)n[nH]n2c2ccccc12	-2	1	6	0	-1	-8	.	.
O=C(NCc1ccc(F)cc1)c1cc(C2CCCCN2C(=O)CCc2ccccc2)on1 (stereo unspecified)	0	9	-1	2	1	0	.	.
O=C(CCc1ccccc1)NNC(=O)COc1ccc(Br)cc1	1	5	-5	3	1	6	.	.
Cc1cc(N(C)C)cc(C)c1N=Nc1cc[n+]([O-])cc1	-7	-18	-2	-26	3	-23	.	.
S=c1nc(Cc2ccccc2)[nH]c2ccccc12	25*	0	5	-1	1	0	16*	13*	PG9 bind DR=>67;PGV04 DR counter=i;PG126 binding DR=i
CC(OC(=O)c1cc(Br)ccc1O)C(=O)NCc1ccc2c(c1)OCO2 (stereo unspecified)	20*	3	-5	8	1	2	33*	69*
CCCn1c(/C=C/c2cc[n+](C)cc2)nc2ccccc21	10*	5	-3	-5	-10	-1	13*	15*
COc1cccc(-c2ccc(C#N)c(SCC(=O)NCc3ccco3)n2)c1	11*	-1	-2	2	2	-6	20*	36*
COc1ccc(-c2oc3ccc(N4CCOCC4)cc3c2/C=C/c2ccc(OC)c(OC)c2)cc1	10*	-26	1	-3	9	-4	15*	28*
COCCNC(=O)C1(C)CCN(C(=O)c2oc3ccccc3c2C)C1 (stereo unspecified)	2	5	1	4	0	6	.	.
N#Cc1ccc(Cl)cc1NC(=O)COC(=O)c1ccc2c(c1)OCCO2	50*	-2	1	2	8	2	40*	69*
Cc1ccc(O)c(C2=Nc3ccccc3N=C(c3ccco3)C2)c1	59*	-3	1	-2	6	4	55*	69*
SMILES	PG9 binder	DNMT1 block	LEDGF integ inh	UHRF1 binding	rCAG RNA binder	MBD2 inh	PG9 binder conf	PGV04 Ab binding	others
C[C@@H]1CN(C(=O)c2ccc(OC3CCN(S(=O)(=O)N(C)C)CC3)cc2)C[C@H](C)O1	-2	-2	0	1	-8	-3	.	.
Fc1cccc2sc(Nc3nc4ccccc4s3)nc12	14*	1	2	3	14	-1	13*	29*
Cc1cc(Cl)c(OCCCCN2CCOCC2)c(Br)c1	-1	3	0	1	-6	2	.	.
CCOc1ccc(NC(=O)C2CCCN(S(=O)(=O)c3ccc4[nH]c(=O)ccc4c3)C2)cc1 (stereo unspecified)	11*	25	1	2	2	-1	38*	63*
CCOC(=O)c1cnc2c(Cl)cc(Cl)cc2c1NCCOCCO	13*	3	-3	0	-1	0	9.7*	12*
Cc1cccc(S(=O)(=O)Nc2ccc(S(=O)(=O)Nc3nccs3)cc2)c1	0	1	-3	3	6	-1	.	.
O=S(=O)(NCc1ccccc1)c1ccc(Cl)cc1	-1	2	0	-2	-2	4	.	.
CCN1C(=O)C(=O)N(CC(=O)Nc2cccc(C(F)(F)F)c2)C1=O	-1	4	0	3	0	1	.	.
O=C(CCCn1c(=O)c2cccn2c2cccnc21)NCc1cccc(Br)c1	23*	2	-1	1	-1	1	31*	41*
OC1CCN(Cc2nc(Cc3ccccc3Cl)no2)CC1	-3	0	0	11	-2	6	.	.
COc1ccc(CCCNC(=O)C2(C)Cc3c(-c4ccc5c(c4)OCO5)ccnc3O2)cc1 (stereo unspecified)	0	1	0	-1	1	1	.	.
COc1ccc(Cl)cc1NC(=O)CSc1nc2ccsc2c(=O)n1CC1CCC(C(=O)O)CC1 (stereo unspecified)	-2	1	5	-2	14	-7	.	.
N#Cc1c(N2CCCCC2)nc(N)c2c(N)nc3c(c12)CC(CCl)O3 (stereo unspecified)	21*	-8	-1	-12	22	-2	23*	35*
COc1cccc(CNC(=O)Cn2c(=O)c3cccn3c3ccccc32)c1	19*	2	2	-3	-3	-4	24*	44*

Screens: PubChem BioAssay, several laboratories
